Only some compounds are listed: those with a hit (about 1.8% of all), similar ones and a draw of the others.
Mtb hypoxia inh: inhibitors of hypoxia-regulated fluorescent reporter in Mycobacterium tuberculosis; hit rate 0.1% among 300,000; M. tuberculosis hypoxia-regulated fluorescent reporter, fluorescence; fluorescence inhibition, % (concentration not given with the values); in the data active = fluorescence inhibition mostly above about 23%, no sharp cut-off; inactive = mostly below about 17%
RN4220 kill: S. aureus RN4220 growth inhibition. OD600, 16 h. inhibition, % (no concentration beside the values). hit rate 0.33% among 330,000; in the data active = inhibition above about 85%;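 note: plate controls were untreated cells for no effect and reference antibiotic for full effect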
DUSP3 inh: inhibitors of human VHR1 phosphatase (DUSP3); P51452; hit rate 0.52% among 290,000; inhibition, % at 13.3 µM; AID 1654; recombinant VHR phosphatase, pNPP absorbance; in the data active = inhibition above about 50%
Target sequence (P51452 whole entry, looked up): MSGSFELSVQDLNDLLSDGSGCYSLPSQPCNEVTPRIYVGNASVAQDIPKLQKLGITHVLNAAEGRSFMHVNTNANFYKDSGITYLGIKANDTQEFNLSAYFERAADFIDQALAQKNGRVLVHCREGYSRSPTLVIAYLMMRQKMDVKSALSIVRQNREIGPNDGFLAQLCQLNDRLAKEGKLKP
PfHsp40 rescue: rescue of PfHsp40-mediated yeast toxicity. S. cerevisiae expressing PfHsp40, growth rescue, ATP luminescence. growth rescue, % at 12.5 µM. hit rate 0.68% among 340,000. AID 504582; in the data active = growth rescue above about 28%, passing the limit was not always enough; inconclusive = no clear call, values can overlap the other calls;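 note: yeast W303a lacking pdr1 and pdr3 grown in galactose medium; growth measured after three days at 30 °C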
SSB-PriA inh: blocks PriA binding to SSB C-terminal tail | AlphaScreen SSBct-PriA binding, biotinylated peptide | inhibition, % at 33 µM | hit rate 0.6% among 430,000 | AID 1272365; in the data active = inhibition mostly above about 37%, no sharp cut-off; inactive = mostly below about 20%;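 note: plate controls were negative control peptide for no effect and reference peptide for full effect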
ugtP null kill: compounds lethal to S. aureus RN4220 ugtP deletion mutant; OD600 growth, 16 h; growth inhibition, % (test concentration not listed); hit rate 0.54% among 330,000; in the data active = growth inhibition above about 68%;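 note: plate controls were untreated wells for no effect and antibiotic for full effect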
An asterisk follows results filed as active; u = inconclusive; x = no result given; ! = not confirmed by another sample.

SMILES | Mtb hypoxia inh | RN4220 kill | DUSP3 inh | PfHsp40 rescue | SSB-PriA inh | ugtP null kill
COc1ccccc1-n1cc(C(=O)NCC(=O)N2CCN(c3ccccc3)CC2)c2ccccc2c1=O | 3 | 3 | 51* | 0 | -13 | -2
Cc1ccc(NC(=O)CSc2nc(C)c(C(=O)Nc3ccccc3C)c(-c3ccc(Cl)cc3)c2C#N)cc1C | x | x | x | x | -30 | x
Cc1ccc(NC(=O)C(=O)NCc2ccccn2)c([N+](=O)[O-])c1 | x | x | x | x | 3 | x
O=[N+]([O-])c1ccccc1Sc1cccc2cccnc12 | x | x | x | x | 51 | x
CCOc1ccc(-c2nc(NC(=O)COc3ccc(Cl)cc3)sc2C)cc1 | x | x | x | x | -13 | x
O=[N+]([O-])c1cc(C=NO)ccc1SCc1ccccc1 | 0 | 5 | x | x | 5 | -6
CCOc1ccc(/C=C2\SC(=S)NC2=O)cc1OC | 6 | 79 | 30 | -1 | -3 | 88*
CC(C)C(=O)c1cc2c(cc1NC(=O)c1ccccc1)OCCO2 | 3 | -2 | 29 | 1 | -15 | 5
CCOc1ccc(CCNC(=O)c2ccc(CS(=O)Cc3ccccc3Cl)o2)cc1 (stereo unspecified) | 10 | -3 | 25 | -1 | -3 | 14
C=CC[C@@H](Cc1ccc(F)cc1)C(=O)OC[C@@H]1CCCN1C(=O)[C@H](CC=C)CC(=O)N(CCO)Cc1ccccc1 | x | x | x | 37* | 6 | x
CCn1c(=O)c(CCC(=O)N2CCN(c3ccccn3)CC2)c(C)c2c(C)nn(-c3ccccc3)c21 | 6 | 2 | -14 | 45* | -6 | -6
CCOC(=O)c1oc2ccc(Br)cc2c1NC(=O)CN1CCN(C)CC1 | x | 1 | -1 | 0 | -12 | 91*
COc1cnc(-c2ccccn2)nc1NC(C)C | 18 | 1 | 19 | x | 95* | 2
COc1ccccc1Nc1nc(-c2ccccn2)cs1 | x | x | x | x | 26 | x
O=C(NNC(=O)c1cccc2ccccc12)c1ccc(-c2ccccc2)cc1 | 9 | -3 | 0 | 0 | 2 | 10
O=C(CSc1ccccn1)N1CCc2ccccc21 | 5 | 5 | 1 | 72* | -5 | 18
CNC(=O)c1cc(C(=O)O)ccn1 | x | x | x | x | -5 | x
Cc1cc(NC(=O)c2ccc3c(c2)OCO3)n(-c2nc3c(cnn3-c3ccc(Cl)cc3)c(=O)[nH]2)n1 | x | x | x | x | -12 | x
O=C(N/N=C/c1cn(-c2ccccc2)nc1-c1cccs1)c1ccccc1F | x | x | -5 | 201* | x | x
CN(CCC#N)C(=O)CSc1nnc(-c2ccco2)n1N | -8 | 2 | 51* | 0 | 3 | -1
O=C(CCCS(=O)(=O)c1ccc(F)cc1)Nc1nnc(Cc2cccs2)o1 | x | x | x | x | 2 | x
CCCOc1ccc(C(O)=C2C(=O)C(=O)N(c3ccccn3)C2c2ccc(OC)cc2)cc1C (stereo unspecified) | x | x | x | x | -8 | x
CS(=O)(=O)c1cccc(-c2nnc(NC(=O)c3ccc(S(=O)(=O)N4CCOCC4)cc3)o2)c1 | x | x | x | x | -6 | x
CC1=CC(C)(C)Nc2ccccc21 | 7 | 5 | 18 | 0 | 53*! | 7
Oc1ccccc1-c1cc(-c2ccc(F)cc2)n[nH]1 | 5 | -4 | 14 | 170* | -33 | 9
SMILES | Mtb hypoxia inh | RN4220 kill | DUSP3 inh | PfHsp40 rescue | SSB-PriA inh | ugtP null kill
Cc1c(C(=O)N2CCCC2)oc2ccc(Br)cc12 | 8 | 4 | 53* | 0 | 0 | -2
Cc1ccc(NS(=O)(=O)c2ccc3c(c2)NC(=O)CCS3)c(Br)c1 | 11 | 98* | -5 | 0 | -2 | 96*
C[C@]12CCC3c4cc(O)c(O)cc4CCC3C1CCC2O (stereo partly specified) | 0 | 11 | x | x | x | -12
OCCN(Cc1nc(-c2ccc3c(c2)OCO3)no1)Cc1cccs1 | 15 | 2 | 58* | 1 | -5 | -3
O=C1C=C(c2cccs2)C[C@H](c2ccccc2)[C@H]1n1nnc([N+](=O)[O-])n1 | 21 | 72 | -2 | 1 | 28 | 98*
Cc1cc(NC(=O)CSc2nnc(C)c3cnn(-c4ccc(C)c(C)c4)c23)no1 | x | x | x | x | 5 | x
Clc1ccccc1CSc1ccc2nnc(-c3ccncc3)n2n1 | x | x | x | x | -6 | x
COc1cc(C)ccc1OCc1cc(C(=O)N(Cc2nccn2C)C(C)C)no1 | -2 | 3 | 52* | -1 | 1 | 0
O=C1Nc2ccccc2Oc2cc([N+](=O)[O-])cc(Oc3ccccc3)c21 | 4 | 93* | -14 | 0 | -2 | 86
CC(C)N1CCC(CNC(=O)C2CC2)CC1 | x | x | x | x | -12 | x
O=C(Nc1ccccc1F)c1cc(C2CCN(C(=O)c3c[nH]c(=O)c(Cl)c3)CC2)[nH]n1 | x | x | x | x | 98* | x
CC(C)c1ccc(S(=O)(=O)c2cnc(SCC(=O)Nc3cc(F)ccc3F)nc2N)cc1 | x | x | x | x | -16 | x
COc1ccc(C(=O)C=CNNC(=O)c2ccc(Cl)cc2)cc1 | x | x | 58* | 0 | x | x
O=c1ccc2cc3c([nH]c4ccc(Br)cc43)oc-2c1O | x | 8 | -9 | 228* | x | 0
COc1cc(Cl)c(C)cc1NC(=O)Cn1nc2ccc(SC(C)(C)C)nn2c1=O | x | x | x | x | -13 | x
O=C(Nc1nnc(-c2ccccc2)s1)c1ccccc1O | 7 | 91* | 13 | -1 | -10 | 94*
COc1ccc(Cl)cc1NC(=O)CN(C)CC(=O)Nc1ccc(S(N)(=O)=O)cc1 | 0 | 3 | 53* | 0 | -1 | -3
O=C(Nc1ccccc1Cl)c1ccccc1Oc1ccc(C(F)(F)F)cc1[N+](=O)[O-] | x | -1 | 22 | 0 | 47* | 31
CCOc1cn(C)c(C(=O)Nc2ccc(Oc3ccccc3)cc2)cc1=O | x | x | x | x | -7 | x
OC(Cn1ccnc1)c1ccc(Cl)cc1Cl (stereo unspecified) | 4 | 11 | 29 | -1 | -3 | 4
O=C(c1ccc(OC2CCN(CCc3ccccc3)CC2)cc1)N1CCC(CO)CC1 | -9 | 0 | 51* | -1 | 0 | 4
COc1ccc(-c2ccc(=O)n(CCCC(=O)NC(C)C)n2)cc1 | x | x | x | x | -8 | x
Cc1cc(C)cc(N=c2c([N+](=O)[O-])nn(-c3ccc(Cl)cc3)n2O)c1 | 24 | 29 | 41 | 1 | 51* | 39
COc1cc(NC(=O)NCC(c2ccc3c(c2)CCN3C)N2CCOCC2)cc(OC)c1 (stereo unspecified) | x | x | x | x | 7 | x
CC(=O)Nc1ccc(NC(=O)c2cc([N+](=O)[O-])cc([N+](=O)[O-])c2)cc1 | 6 | -3 | -28 | 0 | -6 | 11
O=S1(=O)N=C(Nc2ccc(N3CCOCC3)cc2)c2ccccc21 | 0 | 0 | 18 | -1 | 4 | -2
C[C@H](N)C(=O)NC[C@H]1O[C@@H](n2cnc3c(N)ncnc32)[C@H](O)[C@@H]1O | -9 | 3 | x | -2 | -3 | -3
Cc1ccc(S(=O)(=O)NCCNS(=O)(=O)c2ccc(C)cc2)cc1 | 13 | 2 | 58* | 1 | 27 | 2
CCOc1cc(S(=O)(=O)NC2CCCCCC2)ccc1F | x | 2 | -26 | 48* | -18 | -3
O=C(O)c1cc(NN=C2c3ccccc3-c3ccccc32)ccc1Cl | x | x | -23 | 138* | -4 | x

Screens from PubChem BioAssay.
